Only some compounds are listed: those with a hit (about 3.3% of all), similar ones and a draw of the others.
ERa SRC1 pot: enhances coactivator binding to human estrogen receptor alpha; TR-FRET ERalpha-LBD/SRC-Cy5 coactivator binding, 2 h; 100 = basal binding, no effect; actives 1.3% (n = 86,000); coactivator binding (% of control), % at 25.6 µM; P03372; in the data active = activity above about 200%;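 also: binding measured in presence of low estradiol as agonist stimulus; 0% = peptide alone without receptor and 100% = receptor with peptide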
Target sequence (P03372 whole entry, looked up, the tested form may be a part): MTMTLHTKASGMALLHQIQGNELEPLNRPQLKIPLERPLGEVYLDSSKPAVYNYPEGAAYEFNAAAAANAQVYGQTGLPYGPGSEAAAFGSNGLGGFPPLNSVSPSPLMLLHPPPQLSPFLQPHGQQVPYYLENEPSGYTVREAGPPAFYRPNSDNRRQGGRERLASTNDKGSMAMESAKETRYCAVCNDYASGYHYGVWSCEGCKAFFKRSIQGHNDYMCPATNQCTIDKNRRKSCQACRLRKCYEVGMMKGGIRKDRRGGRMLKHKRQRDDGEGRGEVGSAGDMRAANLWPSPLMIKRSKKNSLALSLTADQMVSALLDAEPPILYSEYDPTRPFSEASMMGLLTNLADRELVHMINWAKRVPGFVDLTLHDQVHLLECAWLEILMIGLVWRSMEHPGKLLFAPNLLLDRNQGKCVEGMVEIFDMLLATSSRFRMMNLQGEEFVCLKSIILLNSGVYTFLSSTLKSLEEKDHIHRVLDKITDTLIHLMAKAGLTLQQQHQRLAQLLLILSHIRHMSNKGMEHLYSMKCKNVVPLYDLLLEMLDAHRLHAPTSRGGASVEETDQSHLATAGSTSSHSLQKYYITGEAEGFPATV
PLK1 inh: PLK1 (human) kinase inhibition; P53350; recombinant PLK1 kinase, TR-FRET peptide phosphorylation; inhibition, % at 10 µM; actives 0.53% (n = 97,000); AID 619;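 active = inhibition of 50% or more in the single-concentration screen; inactive = inhibition below 50%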;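 also: 0% = DMSO max control and 100% = H-89 dihydrochloride min control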
Smad3 FoxH1 inh: inhibitors of human Smad3 transcription factor binding. TR-FRET Smad3/Dy647-FoxH1 peptide binding, europium anti-His. P84022. actives 0.29% (n = 88,000). AID 630. inhibition, % at 25 µM;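 active = compounds that reduce the energy-transfer binding signal between the protein and its labelled peptide by more than half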;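 also: 0% = Smad3 plus labelled peptide maximal FRET and 100% = peptide-only background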
ERb coact inh: ER-beta (human) coactivator binding inhibition. Q92731. TR-FRET ER-beta LBD / SRC1-Cy5 peptide binding; receptor agonist-loaded with 1 µM estradiol. inhibition, % at 25.6 µM. actives 1.3% (n = 86,000). AID 633;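 active = compounds whose percent inhibition of the receptor-coactivator binding signal exceeds about 50% in the single-dose screen, limit read from the data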;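 also: 0% = receptor plus peptide wells without compound and 100% = peptide-only wells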
PLK1 PBD inh: blocks phosphopeptide binding to human Plk1 polo box domain; AID 693; P53350; actives 0.13% (n = 97,000); Plk1 PBD phosphopeptide binding, fluorescence polarization; inhibition, %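 (tested at about 20 µM)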; in the data active = inhibition above about 34%, passing the limit was not always enough
ERa coact inh: blocks coactivator binding to human estrogen receptor alpha; P03372; TR-FRET ER-alpha LBD / SRC-1 peptide, estradiol-bound; inhibition, % at 25.6 µM; actives 1.7% (n = 86,000); AID 629; in the data active = inhibition above about 50%;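 also: 0% = receptor plus peptide control and 100% = peptide only without receptor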
Numbers without * were called inactive; i = inactive; . = not tested or not shown; [ ] = dose if it differs, or a comment.

SMILES | ERa SRC1 pot | PLK1 inh | Smad3 FoxH1 inh | ERb coact inh | PLK1 PBD inh | ERa coact inh
CCOC(=O)N1CCN(C(=O)c2ccc3c(=O)n(CCc4ccccc4)c(=S)[nH]c3c2)CC1 | 141.1 | -7.8 | 10.0 | -9.0 | 0.1 | -1.6
Cn1ccnc1C[C@@](C)(O)c1ccccc1 | . | . | -1.4 | . | . | .
CCOc1ccccc1NC(=O)N1CCC(NC(=O)c2cccc(C)c2)CC1 | 108.4 | -10.3 | 3.9 | 64.5*[fluorescence artefact?] | -11.2 | 62.6*[fluorescence artefact?]
O=c1cc(C23CC4CC(CC(C4)C2)C3)[nH][nH]1 | 93.0 | -12.5 | 4.6 | -15.0 | 23.8 | -11.5
COc1ccc2nc3oc(C(=O)N4CCC(C(N)=O)CC4)cc3cc2c1 | 119.1 | -4.9 | 9.9 | 4.4 | 18.7 | -1.4
O=C1Oc2ccccc2C(=O)/C1=C/N1C(=O)N/C(=C\c2ccccc2O)C1=O | . | . | 1.1 | . | . | .
O=C(COC(=O)COc1ccc(Nc2ccccc2)cc1)NCc1ccco1 | 68.8 | -3.8 | -4.0 | 52.0*[fluorescence artefact?] | 25.7 | 30.1
CC1(C)C(=O)Nc2ccccc2N1C(=O)COC(=O)C12CC3CC(CC(O)(C3)C1)C2 | 54.0 | -19.5 | -11.9 | 78.4*[fluorescence artefact?] | 5.7 | 88.0*[fluorescence artefact?]
O=C(CSc1nnc(-c2ccc(OC(F)F)cc2)o1)NC(=O)NCc1ccco1 | 112.4 | -1.3 | 6.4 | 53.1* | 9.7 | 67.5*
O=C(COC(=O)c1ccccc1Nc1ccccc1)NCc1ccco1 | 102.9 | -18.4 | 18.5 | -1.8 | 8.5 | -9.0
O=C(Cc1cccc2ccccc12)N/N=C/c1ccc(F)cc1 | . | -0.3 | . | . | -20.4 | .
Cc1ccc(C)c(NC(=O)NCc2ccc(Cl)cc2)c1 | . | . | 3.7 | . | . | .
O=S(=O)(/N=C(\Sc1ccc(Cl)cc1)c1ccccc1)c1ccccc1 | 27.4 | -4.0 | -5.6 | 55.2*[fluorescence artefact?] | -24.6 | 77.3*
Cc1nn(Cc2ccccc2)c(C)c1NC(=O)CSc1nc(-c2ccccc2)nc2c1cnn2-c1ccccc1 | 150.0 | -12.1 | 11.1 | 36.8 | -25.1 | 72.4*[fluorescence artefact?]
O=C(COC(=O)c1cncc(Br)c1)NCc1ccco1 | 109.6 | -5.3 | 8.3 | 50.1*[fluorescence artefact?] | -25.2 | 60.1*[fluorescence artefact?]
O=C(O)C/C(=C/c1ccccc1)C(=O)O | . | . | -5.8 | . | . | .
O=C(Nc1nc(-c2cccs2)cs1)c1cccc(S(=O)(=O)N2CCCCC2)c1 | 233.4* | -1.6 | 1.4 | -9.2 | -4.2 | -11.4
COc1ccc(-c2nnc(SCC(=O)NC(=O)NCc3ccccc3)o2)cc1 | 312.5*[fluorescence artefact?] | -4.8 | -26.0 | 8.0 | -26.4 | 20.9
COc1ccc(OCC(=O)OCCN2C(=O)c3ccccc3C2=O)cc1 | 115.9 | -14.0 | -6.4 | 42.2 | -12.4 | 59.2*[fluorescence artefact?]
CCOc1ccc(-n2c(Cc3cc(=O)[nH]c(=O)[nH]3)nnc2SC(C)C)cc1 | 122.0 | -8.2 | 1.8 | -2.7 | -5.8 | -7.0
Cc1ccccc1Nc1nc(N)nc(CSc2nnnn2-c2ccccc2)n1 | 101.2 | -12.8 | 14.3 | -1.6 | -31.1 | 7.4
COc1cccc(CNC(=O)c2ccc(S(=O)(=O)N3CCCC3)cc2)c1 | . | -12.6 | . | . | 6.4 | .
CN(C)S(=O)(=O)N(CC(=O)Nc1ccccc1C(F)(F)F)c1ccccc1 | 67.0 | -7.1 | -1.5 | 33.9 | -17.5 | 69.8*[fluorescence artefact?]
COc1cccc(C(=O)Nc2nc(-c3ccc(S(=O)(=O)N4CCOCC4)cc3)cs2)c1 | 462.7*[fluorescence artefact?] | -17.7 | 5.7 | 4.8 | -10.5 | -33.6
O=C(Cc1cccs1)Nc1nnc(-c2ccncc2)s1 | 53.1 | . | -4.2 | 46.3 | . | 44.9
SMILES | ERa SRC1 pot | PLK1 inh | Smad3 FoxH1 inh | ERb coact inh | PLK1 PBD inh | ERa coact inh
O=C(CC1Oc2ccccc2NC1=O)NC1CCCC1 (stereo not given) | 94.6 | 69.0* | 7.2 | -1.7 | -10.8 | -6.6
Cc1cc2nc3[nH]c4c(Cl)cc(Cl)cc4c3nc2cc1C | . | . | 16.4 | . | . | .
Clc1ccc(-n2ncc3c(NCC4CCCO4)ncnc32)cc1 (stereo not given) | 73.3 | . | -14.1 | 54.8*[fluorescence artefact?] | . | 25.7
COC(=O)c1ccc2c(c1)NC(=O)C1CCCN21 (stereo not given) | 35.3 | . | 55.9*[fluorescence artefact?] | 21.8 | . | 80.6*[fluorescence artefact?]
Nc1ncnc2oc(-c3ccco3)c(-c3ccco3)c12 | 13.4 | 56.2* | 4.6 | 88.4*[fluorescence artefact?] | -27.6 | 93.9*[fluorescence artefact?]
CCOC(=O)C1CCN(C(=O)Nc2ccc3nc(-c4ccco4)c(-c4ccco4)nc3c2)CC1 | 31.4 | 7.8 | 19.1 | 95.0*[fluorescence artefact?] | -5.9 | 95.5*[fluorescence artefact?]
CSC1=N/C(=C\c2ccccc2F)C(=O)S1 | 107.6 | -7.5 | -9.8 | -10.4 | -8.3 | -4.2
O=C(CSc1ncnc2c1oc1ccccc12)NC1CCCCC1 | 289.4*[fluorescence artefact?] | i | 41.9 | 51.1*[fluorescence artefact?] | -19.4 | 56.4*[fluorescence artefact?]

High-throughput results: PubChem BioAssay, several laboratories
